Compound activity: PubChem, NMMLSC
Only some compounds are listed: those with a hit (about 3.5% of all), similar ones and a draw of the others.
BoNT F protease – inhibitors of Botulinum neurotoxin F light chain protease | Multiplex microsphere protease cleavage assay, flow cytometry | inhibition, % at 10 µM | 0.22% of 360,000 active; in the data active means inhibition above about 35%, passing the limit was not always enough; inconclusive means no clear call, values can overlap the other calls; further: plate controls were buffer without enzyme for full effect and enzyme alone for no effect
Bead autofluor – flagged as autofluorescent in microsphere protease counterscreen; compound autofluorescence counterscreen, microsphere flow cytometry; hits give high values; fluorescence intensity (test concentration not listed); 3.1% of 360,000 active; AID 624483; in the data active means fluorescence intensity above about 16000; inconclusive means no clear call, values can overlap the other calls
Anthrax LF prot – blocks Bacillus anthracis lethal factor protease; P15917; multiplex microsphere protease cleavage assay, LF; inhibition, % at 10 µM; 0.12% of 360,000 active; further: plate controls were buffer without enzyme for full effect and enzyme alone for no effect
Target sequence (P15917 whole entry, looked up): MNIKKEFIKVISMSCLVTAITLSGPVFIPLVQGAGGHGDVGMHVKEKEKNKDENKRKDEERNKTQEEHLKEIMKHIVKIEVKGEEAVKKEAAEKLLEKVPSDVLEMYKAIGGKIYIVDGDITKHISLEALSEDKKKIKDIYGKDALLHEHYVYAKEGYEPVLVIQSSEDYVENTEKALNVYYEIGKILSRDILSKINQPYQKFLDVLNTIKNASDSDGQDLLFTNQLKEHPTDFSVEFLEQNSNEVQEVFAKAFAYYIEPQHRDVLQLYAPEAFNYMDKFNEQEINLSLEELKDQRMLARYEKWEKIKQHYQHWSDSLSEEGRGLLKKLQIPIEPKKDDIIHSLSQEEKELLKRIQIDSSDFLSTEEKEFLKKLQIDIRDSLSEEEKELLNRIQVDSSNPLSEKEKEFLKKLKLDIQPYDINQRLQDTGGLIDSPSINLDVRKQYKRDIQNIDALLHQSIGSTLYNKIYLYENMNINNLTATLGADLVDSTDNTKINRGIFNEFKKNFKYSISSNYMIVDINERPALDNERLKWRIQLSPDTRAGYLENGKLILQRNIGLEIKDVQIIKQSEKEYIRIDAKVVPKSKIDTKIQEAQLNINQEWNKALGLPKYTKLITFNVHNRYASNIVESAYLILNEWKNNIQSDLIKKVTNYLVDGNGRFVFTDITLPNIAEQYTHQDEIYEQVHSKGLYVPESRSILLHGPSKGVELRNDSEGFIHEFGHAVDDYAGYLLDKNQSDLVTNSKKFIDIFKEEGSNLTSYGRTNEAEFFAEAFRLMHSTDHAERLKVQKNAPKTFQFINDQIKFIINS
BoNT-A LC inh2 – BoNT A light chain protease inhibition; 0.17% of 360,000 active; inhibition, % at 10 µM; multiplex microsphere protease substrate cleavage, flow cytometry; further: plate controls were buffer without enzyme for full effect and enzyme alone for no effect
Starred values were filed as active, the others as inactive; u = inconclusive. Unless noted, no stated cut-off is given here; in the data, active means inhibition above about 30%; inconclusive means no clear call, values can overlap the other calls; inactive means below that.

SMILES	BoNT F protease	Bead autofluor	Anthrax LF prot	BoNT-A LC inh2
CN(C)c1nc2c(c(=O)n(C)c(=O)n2C)n1Cc1ccccc1	-2.1	22117*	0.9	-0.2
CN(C)CCCNc1oc(-c2ccccc2)nc1C#N	-8.0	2795	-3.9	-0.2
CC(=NCCN1CCCCC1)c1c(O)n(-c2ccc(Cl)cc2)c(=O)[nH]c1=O	-5.0	24548*	-3.5	-4.8
CCOC(=O)c1sc(NC(=O)CSc2nc(C)cc(C)c2C#N)c(C#N)c1C	15.9	3979	-4.0	0.3
CC1CCCCC1NC(=O)c1ccc(NC2=NC3CS(=O)(=O)CC3S2)cc1 (stereo not drawn)	6.9	5767	-0.4	1.1
COc1cccc(CN2CC(C(=O)NCc3ccc(C)o3)CCC2=O)c1 (stereo not drawn)	10.6	5868	3.9	-1.4
C[C@@H]1O[C@H](C2CC2)Cc2[nH]c(=S)[nH]c(=O)c21	8.1	5300	6.8	0.1
CCC(C)(C)n1nnnc1C(c1cc(OC)ccc1OC)N1CCN(Cc2ccccc2)CC1 (stereo not drawn)	-0.3	2259	-1.6	0.1
O=C(NC1CCN(Cc2ccccc2)CC1)C1COc2ccccc2O1 (stereo not drawn)	-7.4	4314	-3.3	0.6
CC(=O)Nc1cc(C(F)(F)F)ccc1OCCOc1ccccc1	1.5	21706*	-3.5	u
CCCc1cc(C(N)=O)c(NC(=O)c2cc(C)on2)s1	-2.1	16687*	-14.0	u
CCCOc1ccc(-c2nnn(CC(=O)N3CCCCC3)n2)cc1	-7.9	4558	1.5	-0.2
CNC(=S)Nc1cccc(S(=O)(=O)NCc2ccco2)c1	-0.6	2914	-9.8	-0.4
Cc1ccc(/C=C2\SC(=S)N(C3CCS(=O)(=O)C3)C2=O)o1 (stereo not drawn)	10.8	2152	15.1	35.0*
CN(C)S(=O)(=O)N1CCN(S(=O)(=O)c2ccccc2)CC1	2.2	20194*	-7.1	0.5
C=CCSc1ncccc1C(=O)NCc1ccccc1	3.3	21460*	-3.0	3.0
CCOC(=O)C1=C(C)OC(N)=C(C#N)C1c1ccsc1 (stereo not drawn)	15.8	17866*	-9.2	18.2
CC(=O)c1cccc(NC(=O)c2ccc(N(Cc3ccc(C)cc3)S(C)(=O)=O)cc2)c1	-1.2	17101*	-2.1	-1.9
CCOc1ccc(NS(=O)(=O)N(C)C)cc1	6.9	4032	-1.1	1.2
FC(F)(F)c1nnc2sc(-c3ccncc3)nn12	2.4	19007*	-5.1	u
NC(=O)CSc1oc(-c2ccco2)nc1S(=O)(=O)c1ccc(Br)cc1	-8.0	3667	-11.0	-5.4
Cc1nn(CC(O)CN2c3ccccc3Sc3ccccc32)c(C)c1Br (stereo not drawn)	2.7	2667	-2.8	0.3
COc1cc(OC)c(C(=O)Nc2ccc(S(=O)(=O)Nc3ncccn3)cc2)cc1OC	4.6	21604*	0.2	3.9
CCOc1ccc(Nc2oc(-c3cccc(Cl)c3)nc2C#N)cc1	1.8	23170*	-3.8	u
COc1ccc(CNC(=O)/C=C/c2cc([N+](=O)[O-])ccc2OC(F)F)cc1OC	15.0	18771*	-13.2	u
SMILES	BoNT F protease	Bead autofluor	Anthrax LF prot	BoNT-A LC inh2
Cn1c(SCC(=O)c2ccc(F)cc2)nnc1-c1cnccn1	6.6	18205*	-15.4	4.4
COC(=O)c1ccc(CNC(=O)/C=C/c2cc([N+](=O)[O-])ccc2OC(F)F)cc1	1.3	19547*	-4.3	2.5
CCOC(=O)N1CCC(NC(=O)c2cc(C)c3c(C)nn(-c4ccccc4)c3n2)CC1	6.8	19067*	-7.7	3.7
O=C(CCC1CCCC1)Nc1ccccc1-c1ccccc1	6.2	1974	2.5	1.0
O=C(Cn1c(NCCO)nc2ccccc21)Nc1ccc2c(c1)OCCCO2	-6.7	u	-4.4	1.4
C(=N\n1cnnc1)/c1ccc2c(c1)OCCO2	-1.1	7927	-2.3	-0.5
CC1CC1C(=O)N1CCN(S(=O)(=O)c2cccc(F)c2)CC1 (stereo not drawn)	-12.9	u	-0.4	2.5
CCc1ccccc1NC(=O)CSc1n[nH]c(-c2cccnc2)n1	-18.0	3495	5.1	-0.4
CCN(CC)S(=O)(=O)c1ccc2c(c1)nc(SCn1nnc3ccccc3c1=O)n2CC	-1.3	23084*	0.2	-0.8
O=C(NCc1ccccc1)c1ccccc1OCC(=O)N1CCCCC1	-2.2	22260*	-2.1	-0.9
O=C(NCCN1CCC(n2c(=O)[nH]c3ccccc32)CC1)c1cccs1	-9.4	4239	-2.5	0.3
CC(=O)NC(Cc1cc(C)ccc1C)C(=O)N1CCN(C(=O)Nc2ccc(C(C)=O)cc2)CC1 (stereo not drawn)	-6.2	17945*	-4.1	u
Cc1ccc(Nc2nc(N)nc(CN3CCN(C)CC3)n2)cc1	-4.6	3047	-0.7	0.4
O=C(OCC(=O)N1CCc2ccccc21)c1n[nH]c(=O)c2ccccc12	-3.7	3035	-12.2	-0.1
COc1ccc(S(=O)(=O)NCCOc2ccccc2)cc1OC	3.8	22108*	0.0	1.3
O=C(OCn1ncc(Cl)c(Cl)c1=O)c1ccccc1Cl	-4.0	16218*	-1.0	-0.3
c1ccc(CSc2nnc(-c3cccs3)n2Cc2ccco2)cc1	-7.2	20965*	-0.6	-5.0
COc1ccc(C(=O)Nc2cc(C(C)=O)c(/C=C/N(C)C)oc2=O)cc1	0.2	16251*	1.2	1.0
COCc1nnc(NS(=O)(=O)c2ccc(C)cc2)s1	-7.2	8493	-9.1	0.0
C=CCn1c(=O)/c(=C/c2cc(OC)c(OC)c(OC)c2)s/c1=C(/C#N)c1nc2ccccc2n1C	58.3*	2299	60.9*	112.3*
O=[N+]([O-])c1ccccc1C=NNc1ccccc1	-6.7	3916	2.9	-0.3
CN(C)C(=O)COn1c(SCC(=O)N(C)C)nc2ccccc2c1=O	-1.2	20262*	-3.6	0.4
Nc1ncnc2c1ncn2[C@@H]1O[C@H](C(=O)N[C@H]2c3ccccc3C[C@H]2O)[C@@H](O)[C@H]1O	8.3	4073	-4.0	0.0
Cc1ccc2[nH]c(=O)c(C(c3nnnn3C(C)(C)C)N3CCN(C(=O)c4ccco4)CC3)cc2c1 (stereo not drawn)	-1.2	10855	2.8	1.0
O=C(CCc1ccc(S(=O)(=O)N2CCOCC2)cc1)NCCc1ccccn1	-2.1	21908*	-1.8	u
SMILES	BoNT F protease	Bead autofluor	Anthrax LF prot	BoNT-A LC inh2
COc1ccc(NC(=O)CSc2nnc(-c3ccccc3)n2N)cc1	-0.9	3565	-4.1	0.4
COCCN(C(=O)c1sc2ccccc2c1Cl)c1c(N)n(CC(C)C)c(=O)[nH]c1=O	8.8	2743	2.8	2.8
Cc1cc(NC(=O)CSc2n[nH]c(-c3ccc(Cl)cc3Cl)n2)no1	7.7	4663	-2.6	1.9
CCSc1nc2c(c(=O)[nH]c(=O)n2C)n1CC(O)COc1ccccc1C (stereo not drawn)	0.6	20886*	-3.8	-0.8
Nc1nc(Br)c2c(F)cccc2c1-c1ccc(F)cc1	1.8	22286*	0.3	2.9
Cc1cccc(NC(=O)c2ccc(-n3cccn3)c([N+](=O)[O-])c2)c1	-8.8	3292	4.5	-1.1
CCCCNC(=O)c1cc(-c2ccc(OC)cc2)on1	2.7	10529	-2.6	1.2
CCOc1cccc(C(=O)N(Cc2ccc(F)cc2)C2CCS(=O)(=O)C2)c1 (stereo not drawn)	-1.9	21464*	0.1	u
